Drawing on article PMC12820563, “FoxP3 forms a head-to-head dimer in vivo and stabilizes its multimerization on adjacent microsatellites”, this text covers binding signal for 32 sequences.

Whole data set: some 16,000 sequences, median “rpm ratio (pull-down/input)” near 0.94, cut for the highest 2% near 1.7. Many of the other results were omitted from the sample, so the highest values are more common in it than they were.

The assay has as its target T1, MBP-FoxP1dN (Mus musculus, UniProt P58462 326-579).
T1 sequence: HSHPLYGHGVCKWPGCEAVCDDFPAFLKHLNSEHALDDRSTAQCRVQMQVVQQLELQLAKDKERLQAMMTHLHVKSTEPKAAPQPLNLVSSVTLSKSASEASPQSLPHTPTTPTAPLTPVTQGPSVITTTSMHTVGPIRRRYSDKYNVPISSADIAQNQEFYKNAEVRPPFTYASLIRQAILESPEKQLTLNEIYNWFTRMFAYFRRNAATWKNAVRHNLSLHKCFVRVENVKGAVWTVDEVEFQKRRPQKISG
Briefly: PD-seq (MBP pull-down with sequencing); 20 mM Tris-HCl pH 7.5, 100 mM NaCl, 1.5 mM MgCl2, 0.4 uM protein, 0.1 uM dsDNA library, 30 min, room temperature, amylose pull-down; high values mean tight binding. Particulars: protein: recombinant; tags: His6-MBP; chain copies: 2; dsDNA, one strand shown. A digest of the protocol:
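The N-terminus-lacking fragment of mouse FoxP3 or FoxP1 carried a His6-MBP tag and was expressed in E. coli. At 0.4 µM it was incubated with 0.1 µM Klenow-filled degenerate double-stranded DNA library for 30 min at room temperature in Tris pH 7.5 buffer with NaCl and MgCl2, and complexes were caught on amylose resin, washed three times, released with proteinase K, PCR-barcoded and Illumina-sequenced. Binding is reads-per-million enrichment of pull-down over input with replicates pooled.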
“GATGATTGTTCTCCCAGCTGATGAATTAGATCGGTCGAGTAAACAAATTTTCCTAATCTTTCTGTTCAAGCGCCATCTAC”: the binding signal was 0.789 RPM ratio (pull-down/input). Turning to “GATGATTGTTCTCCCAGCTGATGAATTGTTGCATTCGAGTAAACAAATTTTCCTAATCTTTCTGTTCAAGCGCCATCTAC”, the binding signal was 1.87 RPM ratio (pull-down/input). To “GATGATTGTTCTCCCAGCTGATGAATTCCGACCATCGAGTAAACAAATTTTCCTAATCTTTCTGTTCAAGCGCCATCTAC” belongs 0.869 RPM ratio (pull-down/input); to “GATGATTGTTCTCCCAGCTGATGAATTCAGGCGGTCGAGTAAACAAATTTTCCTAATCTTTCTGTTCAAGCGCCATCTAC”, 0.783 RPM ratio (pull-down/input). In the case of “GATGATTGTTCTCCCAGCTGATGAATTACCAATTTCGAGTAAACAAATTTTCCTAATCTTTCTGTTCAAGCGCCATCTAC”, the binding signal was 1.13 RPM ratio (pull-down/input). To “GATGATTGTTCTCCCAGCTGATGAATTCTGTACTTCGAGTAAACAAATTTTCCTAATCTTTCTGTTCAAGCGCCATCTAC” belongs 0.932 RPM ratio (pull-down/input); to “GATGATTGTTCTCCCAGCTGATGAATTGAAAGCATCGAGTAAACAAATTTTCCTAATCTTTCTGTTCAAGCGCCATCTAC”, 1.2 RPM ratio (pull-down/input); to “GATGATTGTTCTCCCAGCTGATGAATTCTATACGTCGAGTAAACAAATTTTCCTAATCTTTCTGTTCAAGCGCCATCTAC”, 0.962 RPM ratio (pull-down/input). In the case of “GATGATTGTTCTCCCAGCTGATGAATTTTATGTATCGAGTAAACAAATTTTCCTAATCTTTCTGTTCAAGCGCCATCTAC”, the binding signal is 1.71 RPM ratio (pull-down/input). Take “GATGATTGTTCTCCCAGCTGATGAATTGATATTTTCGAGTAAACAAATTTTCCTAATCTTTCTGTTCAAGCGCCATCTAC”: the binding signal is 2.4 RPM ratio (pull-down/input). As for “GATGATTGTTCTCCCAGCTGATGAATTAGCTTACTCGAGTAAACAAATTTTCCTAATCTTTCTGTTCAAGCGCCATCTAC”, the figure is 0.938 RPM ratio (pull-down/input); as for “GATGATTGTTCTCCCAGCTGATGAATTGGTATTGTCGAGTAAACAAATTTTCCTAATCTTTCTGTTCAAGCGCCATCTAC”, 2.44 RPM ratio (pull-down/input); as for “GATGATTGTTCTCCCAGCTGATGAATTCTCTGTATCGAGTAAACAAATTTTCCTAATCTTTCTGTTCAAGCGCCATCTAC”, 0.938 RPM ratio (pull-down/input). To “GATGATTGTTCTCCCAGCTGATGAATTAGGAACGTCGAGTAAACAAATTTTCCTAATCTTTCTGTTCAAGCGCCATCTAC” belongs 0.882 RPM ratio (pull-down/input). Consider “GATGATTGTTCTCCCAGCTGATGAATTTCGGTTCTCGAGTAAACAAATTTTCCTAATCTTTCTGTTCAAGCGCCATCTAC”, for which the binding signal was 0.825 RPM ratio (pull-down/input). To “GATGATTGTTCTCCCAGCTGATGAATTCTTTAAGTCGAGTAAACAAATTTTCCTAATCTTTCTGTTCAAGCGCCATCTAC” belongs 0.837 RPM ratio (pull-down/input). “GATGATTGTTCTCCCAGCTGATGAATTATTATTCTCGAGTAAACAAATTTTCCTAATCTTTCTGTTCAAGCGCCATCTAC”: the binding signal is 1.45 RPM ratio (pull-down/input). With “GATGATTGTTCTCCCAGCTGATGAATTACTCCTCTCGAGTAAACAAATTTTCCTAATCTTTCTGTTCAAGCGCCATCTAC”, the binding signal is 1.05 RPM ratio (pull-down/input).

As to “GATGATTGTTCTCCCAGCTGATGAATTTGTGATTTCGAGTAAACAAATTTTCCTAATCTTTCTGTTCAAGCGCCATCTAC”, the binding signal was 1.41 RPM ratio (pull-down/input). Consider “GATGATTGTTCTCCCAGCTGATGAATTGTGTATCTCGAGTAAACAAATTTTCCTAATCTTTCTGTTCAAGCGCCATCTAC”, for which the binding signal is 1.67 RPM ratio (pull-down/input). To “GATGATTGTTCTCCCAGCTGATGAATTTGAGTGATCGAGTAAACAAATTTTCCTAATCTTTCTGTTCAAGCGCCATCTAC” belongs 0.906 RPM ratio (pull-down/input).

Take “GATGATTGTTCTCCCAGCTGATGAATTGTGTAAATCGAGTAAACAAATTTTCCTAATCTTTCTGTTCAAGCGCCATCTAC”: the binding signal was 1.59 RPM ratio (pull-down/input).

As to “GATGATTGTTCTCCCAGCTGATGAATTGACCTCCTCGAGTAAACAAATTTTCCTAATCTTTCTGTTCAAGCGCCATCTAC”, the binding signal was 0.877 RPM ratio (pull-down/input).

“GATGATTGTTCTCCCAGCTGATGAATTCTTCATGTCGAGTAAACAAATTTTCCTAATCTTTCTGTTCAAGCGCCATCTAC”: the binding signal is 0.907 RPM ratio (pull-down/input). Regarding “GATGATTGTTCTCCCAGCTGATGAATTGCGCGAATCGAGTAAACAAATTTTCCTAATCTTTCTGTTCAAGCGCCATCTAC”, the binding signal is 1.14 RPM ratio (pull-down/input).

As for “GATGATTGTTCTCCCAGCTGATGAATTGTTGTGGTCGAGTAAACAAATTTTCCTAATCTTTCTGTTCAAGCGCCATCTAC”, the binding signal is 2.1 RPM ratio (pull-down/input). To “GATGATTGTTCTCCCAGCTGATGAATTGTTTGATTCGAGTAAACAAATTTTCCTAATCTTTCTGTTCAAGCGCCATCTAC” belongs 1.33 RPM ratio (pull-down/input); to “GATGATTGTTCTCCCAGCTGATGAATTTTGTTTGTCGAGTAAACAAATTTTCCTAATCTTTCTGTTCAAGCGCCATCTAC”, 2.66 RPM ratio (pull-down/input); to “GATGATTGTTCTCCCAGCTGATGAATTACAAACATCGAGTAAACAAATTTTCCTAATCTTTCTGTTCAAGCGCCATCTAC”, 2.67 RPM ratio (pull-down/input). To “GATGATTGTTCTCCCAGCTGATGAATTGCTTATTTCGAGTAAACAAATTTTCCTAATCTTTCTGTTCAAGCGCCATCTAC” belongs 1.62 RPM ratio (pull-down/input).

For “GATGATTGTTCTCCCAGCTGATGAATTTGTTTAGTCGAGTAAACAAATTTTCCTAATCTTTCTGTTCAAGCGCCATCTAC”, the binding signal is 2.24 RPM ratio (pull-down/input). Consider “GATGATTGTTCTCCCAGCTGATGAATTCAGCACTTCGAGTAAACAAATTTTCCTAATCTTTCTGTTCAAGCGCCATCTAC”, for which the binding signal is 0.847 RPM ratio (pull-down/input).
